Source: PubChem BioAssay
A number with no mark means an inactive call. Where a call stands in place of a potency, no number is given. For part of these data: Potency and affinity values are given separately. Activity calls are given as the source filed them. Unless noted, how the calls were made is not given here.

Experiments:
[1] = antimalarial activity against Dd2 strain (AID 2302;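 active means growth inhibition above 50% at the single 2 µM test dose, taken to imply half-maximal potency below 2 µM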); conditions: P. falciparum Dd2 in RBCs, LDH growth readout, 72 h; at 2 µM; hits give high values
[2] = human hepatoma cell viability loss – ATP luminescence, cytotoxicity control for P. falciparum antimalarial project, primary screen (AID 2303;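 active means inhibition above 50%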); conditions: HepG2 viability, 24-48 h, at 10 µM, hits give high values
[3] = target: L-lactate dehydrogenase (Plasmodium falciparum (isolate CDC / Honduras)) (UniProt Q27743); assay: PfLDH activity inhibition – cell lysate, 3D7 strain, counter-screen for P. falciparum growth inhibition project (AID 2304); conditions: P. falciparum 3D7 crude extract, LDH APAD/NBT absorbance; at 2 µM; hits give high values
Chain of L-lactate dehydrogenase (Plasmodium falciparum (isolate CDC / Honduras)) (Q27743 whole entry, looked up): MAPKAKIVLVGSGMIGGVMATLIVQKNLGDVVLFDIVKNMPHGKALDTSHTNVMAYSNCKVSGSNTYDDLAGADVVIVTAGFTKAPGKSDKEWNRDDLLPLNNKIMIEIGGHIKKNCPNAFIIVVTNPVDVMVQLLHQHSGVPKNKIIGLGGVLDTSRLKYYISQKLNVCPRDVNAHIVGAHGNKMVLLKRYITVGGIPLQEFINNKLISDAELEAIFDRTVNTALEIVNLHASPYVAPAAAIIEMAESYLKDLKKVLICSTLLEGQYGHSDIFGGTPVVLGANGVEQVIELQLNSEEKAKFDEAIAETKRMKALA

[4] = inhibition of 3D7 malaria parasite growth – strain 3D7 (AID 2306); conditions: P. falciparum 3D7 erythrocytic growth, LDH absorbance, 72 h; at 2 µM; hits give high values
[5] = target: Calcium-dependent protein kinase 1 (Plasmodium falciparum (isolate 3D7)) (UniProt P62344); assay: PfCDPK1 kinase inhibitors, biochemical, TCAMS library (AID 1159585; cut-off not given, nearly all actives have IC50 up to about 0.98 µM;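 further: inhibitors leave more ATP so luminescence rises with inhibition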); conditions: recombinant PfCDPK1, Kinase-Glo ATP depletion luminescence
Chain of Calcium-dependent protein kinase 1 (Plasmodium falciparum (isolate 3D7)) (P62344 whole entry, looked up): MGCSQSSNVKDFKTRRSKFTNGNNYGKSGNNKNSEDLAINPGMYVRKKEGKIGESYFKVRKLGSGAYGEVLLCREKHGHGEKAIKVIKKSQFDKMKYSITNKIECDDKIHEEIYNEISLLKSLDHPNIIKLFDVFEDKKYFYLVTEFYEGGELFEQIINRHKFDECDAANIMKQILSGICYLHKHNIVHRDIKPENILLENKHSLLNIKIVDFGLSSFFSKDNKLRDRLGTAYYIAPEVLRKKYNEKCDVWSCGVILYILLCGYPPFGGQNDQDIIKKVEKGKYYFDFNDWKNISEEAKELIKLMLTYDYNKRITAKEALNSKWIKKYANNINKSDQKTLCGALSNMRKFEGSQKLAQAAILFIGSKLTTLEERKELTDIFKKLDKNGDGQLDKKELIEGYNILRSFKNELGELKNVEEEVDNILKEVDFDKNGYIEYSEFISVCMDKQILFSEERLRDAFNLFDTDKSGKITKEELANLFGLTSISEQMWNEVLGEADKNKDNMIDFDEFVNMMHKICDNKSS

[6] = target: Plasmodium falciparum protein kinase 6 (PK6, PF3D7_1337100) (UniProt Q8IDW1); assay: PfPK6 kinase inhibitors, biochemical, TCAMS library (AID 1159586); conditions: recombinant PfPK6, Kinase-Glo ATP depletion luminescence
Chain of Plasmodium falciparum protein kinase 6 (PK6, PF3D7_1337100) (Q8IDW1 1-305): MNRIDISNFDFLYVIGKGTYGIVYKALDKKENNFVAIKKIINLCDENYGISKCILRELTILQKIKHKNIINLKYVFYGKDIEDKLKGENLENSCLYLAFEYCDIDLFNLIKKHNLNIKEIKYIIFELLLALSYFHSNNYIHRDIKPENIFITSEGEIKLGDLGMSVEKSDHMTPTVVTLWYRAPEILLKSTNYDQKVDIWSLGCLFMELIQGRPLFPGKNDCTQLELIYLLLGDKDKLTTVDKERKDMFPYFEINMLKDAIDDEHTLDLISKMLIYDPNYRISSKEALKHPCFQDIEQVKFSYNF

[7] = target: Protein kinase 7 (PK7), Plasmodium falciparum 3D7 (PF3D7_0213400) (UniProt Q7YTF7); assay: inhibition of Plasmodium PK7 catalytic activity – biochemical, TCAMS antimalarial set, Kinase-Glo luminescence (AID 1159587); conditions: recombinant PfPK7, Kinase-Glo ATP depletion luminescence
Chain of Protein kinase 7 (PK7), Plasmodium falciparum 3D7 (PF3D7_0213400) (Q7YTF7 1-343): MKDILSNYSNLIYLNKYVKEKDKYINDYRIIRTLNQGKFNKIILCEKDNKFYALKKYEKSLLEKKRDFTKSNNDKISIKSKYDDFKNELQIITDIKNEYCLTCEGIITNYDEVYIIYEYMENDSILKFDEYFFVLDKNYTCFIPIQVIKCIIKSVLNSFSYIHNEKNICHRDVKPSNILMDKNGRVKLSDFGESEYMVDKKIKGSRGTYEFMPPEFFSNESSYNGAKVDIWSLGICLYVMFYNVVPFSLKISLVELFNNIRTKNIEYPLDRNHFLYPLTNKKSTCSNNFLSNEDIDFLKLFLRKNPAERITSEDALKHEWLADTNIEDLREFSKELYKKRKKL

[8] = target: Calcium-dependent protein kinase 4 (Plasmodium falciparum (isolate 3D7)) (UniProt Q8IBS5); assay: PfCDPK4 kinase inhibitors, biochemical, TCAMS library (AID 1159588; cut-off not given, nearly all actives have IC50 up to about 0.91 µM); conditions: recombinant PfCDPK4, Kinase-Glo ATP depletion luminescence
Chain of Calcium-dependent protein kinase 4 (Plasmodium falciparum (isolate 3D7)) (Q8IBS5 whole entry, looked up): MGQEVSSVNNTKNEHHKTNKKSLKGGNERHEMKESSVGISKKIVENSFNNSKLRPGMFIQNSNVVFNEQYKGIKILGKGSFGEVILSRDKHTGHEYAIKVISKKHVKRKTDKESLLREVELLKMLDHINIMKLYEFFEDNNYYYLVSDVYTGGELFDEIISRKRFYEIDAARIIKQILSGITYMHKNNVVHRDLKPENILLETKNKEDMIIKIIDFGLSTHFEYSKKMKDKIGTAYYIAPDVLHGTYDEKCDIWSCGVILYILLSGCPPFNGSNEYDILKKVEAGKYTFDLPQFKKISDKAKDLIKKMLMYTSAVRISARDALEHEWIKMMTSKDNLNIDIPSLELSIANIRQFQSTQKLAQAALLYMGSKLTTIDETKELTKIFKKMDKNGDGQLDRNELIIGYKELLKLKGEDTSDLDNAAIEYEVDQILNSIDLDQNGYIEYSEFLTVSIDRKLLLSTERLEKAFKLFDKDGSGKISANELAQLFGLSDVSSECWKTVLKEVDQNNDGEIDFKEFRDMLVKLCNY

SMILES	growth inhibition [1]	inhibition [2]	inhibition [3]	growth inhibition [4]	outcome [5]	outcome [6]	outcome [7]	outcome [8]
FC(F)(F)c1ccc2nc(-c3ccc(-c4ccc(CNCC5CCCO5)cc4)s3)[nH]c2c1 (stereo unspecified)	98% (active)	47%	-6%	101% (active)	inactive	inactive	inactive	inactive
Nc1ncc(-c2ccc3ncccc3c2)c(N)n1	-1%	55% (active)	2%	97% (active)	inactive	inactive	inactive	inactive
c1ccc2cc3c(Nc4ccc(N5CCCCCC5)cc4)ccnc3cc2c1	76% (active)	10%	1%	94% (active)	inactive	inactive	inactive	inactive
Cc1cccc2[nH]c(-c3cccc(-c4ccc(CNCc5cnn(-c6ccccc6)n5)cc4)c3)nc12	66% (active)	20%	-4%	102% (active)	inactive	inactive	inactive	inactive
COc1ccc(N2CCN(CCCCNC(=O)c3ccc(NC(=O)c4ccc(C(F)(F)F)cc4)cc3)CC2)c(OC)c1	8%	4%	6%	100% (active)	inactive	inactive	inactive	inactive
CCCCOc1ccc(/C=C/c2ccc(-c3c(C)[nH]c(C)c(Cl)c3=O)s2)cc1	96% (active)	-4%	-2%	97% (active)	inactive	inactive	inactive	inactive
O=C(Nc1cc(C(F)(F)F)cc(C(F)(F)F)c1)c1cc(C(F)(F)F)cc(C(F)(F)F)c1	86% (active)	21%	2%	101% (active)	inactive	inactive	inactive	inactive
O=C(Nc1cccc(-c2nn3ncccc3c2-c2ccnc(Nc3ccc(N4CCOCC4)cc3)n2)c1)c1c(F)cccc1F	75% (active)	75% (active)	7%	101% (active)	inactive	inactive	inactive	inactive
CCCCCN1CCCN(Cc2cccc(NC(=O)c3ccc(Cl)c(Cl)c3)c2)CC1	28%	30%	0%	89% (active)	inactive	inactive	inactive	inactive
CCCOc1cc(Cc2cnc(N)nc2N)cc(OC)c1OC	1%	21%	8%	85% (active)	inactive	inactive	inactive	inactive
COc1cc2nc(Nc3ccc4c(c3)OCCO4)nc(N)c2cc1OC	80% (active)	13%	-3%	101% (active)	inactive	inactive	inactive	inactive
CC1(C)N=C(N)N=C(N)N1OCCCOc1cc(Cl)cc(Cl)c1	97% (active)	62% (active)	0%	95% (active)	inactive	inactive	inactive	inactive
CCCCC(O)c1cc(O)c2c(c1)OC(C)(C)CC2C1=CCN(Cc2ccc3ccccc3c2)CC1 (stereo unspecified)	97% (active)	7%	3%	100% (active)	inactive	inactive	inactive	inactive
O=C(Nc1ccc(Oc2ccccc2)cc1)N(Cc1ccc(-c2ccc(CN3CCNCC3)cc2)cc1)C1CCN(Cc2ccccc2)CC1	73% (active)	31%	-1%	101% (active)	inactive	inactive	inactive	inactive
Cc1c(Cc2ccccc2Cl)cnc2nc(N)nc(N)c12	96% (active)	67% (active)	-2%	91% (active)	inactive	inactive	inactive	inactive
CC(NC(=O)c1ccc(O)c(-c2ccc(Cl)c(Cl)c2)c1)C(=O)NCCN1CCCC1 (stereo unspecified)	9%	-5%	-2%	99% (active)	inactive	inactive	inactive	inactive
O=C(Nc1ccc(Cl)cc1)N[C@H]1CCN(CCCCCNC(=O)[C@@H]2C[C@H]2c2ccc(Cl)c(Cl)c2)C1	1%	24%	1%	96% (active)	inactive	inactive	inactive	inactive
Cc1cccc2[nH]c(-c3ccc(-c4cccc(NC(=O)C(C)CN(C)C)c4)cc3)nc12 (stereo unspecified)	61% (active)	20%	1%	99% (active)	inactive	inactive	inactive	inactive
Cc1ccc(NC(=O)Nc2ccc(S(=O)(=O)c3ccc(NC(=O)Nc4ccc(C)c(Cl)c4)cc3)cc2)cc1Cl	42%	49%	4%	99% (active)	inactive	inactive	inactive	inactive
Cn1c2c(c3ccccc31)CN(CCC1(c3ccc(Cl)c(Cl)c3)CN(C(=O)c3ccccc3)CCO1)CC2 (stereo unspecified)	88% (active)	10%	3%	97% (active)	inactive	inactive	inactive	inactive
COc1ccc(-c2ccc3c(-c4cccc(S(C)(=O)=O)c4)cnc(N)c3c2)cc1	12%	41%	2%	89% (active)	inactive	inactive	inactive	inactive

SMILES	growth inhibition [1]	inhibition [2]	inhibition [3]	growth inhibition [4]	outcome [5]	outcome [6]	outcome [7]	outcome [8]
COc1ccc(-c2cc(-c3ccc(S(C)(=O)=O)cc3)cnc2N)cn1	99% (active)	5%	0%	94% (active)	inactive	inactive	inactive	inactive
COc1ccc2ncc(F)c([C@@H](O)CN3CCC(NCc4ccc5c(c4)NCCS5)CC3)c2n1	69% (active)	77% (active)	-3%	99% (active)	inactive	inactive	inactive	inactive
COc1ccc(C=Cc2cc(N)c3ccccc3n2)cc1Br	88% (active)	55% (active)	2%	101% (active)	inactive	inactive	inactive	inactive
CCOC(=O)NCCSC(C)(C)[C@H](NC(=O)[C@H](Cc1cc2ccccc2s1)[C@H](CC)N(O)C=O)C(=O)Nc1nccs1	98% (active)	11%	1%	98% (active)	inactive	inactive	inactive	inactive
COc1ccc(CNCCCCCCNCc2ccc(OC)c3ccccc23)c2ccccc12	49%	100% (active)	-5%	102% (active)	inactive	inactive	inactive	inactive
FC(F)(F)COc1c(CNCCCCCCNCc2ccc3ccccc3c2OCC(F)(F)F)ccc2ccccc12	79% (active)	100% (active)	6%	101% (active)	inactive	inactive	inactive	inactive
CC1CCN(CC[C@H]2CCCN2S(=O)(=O)c2cccc(NC(=O)c3ccc(-c4ccccc4)cc3)c2)CC1	36%	38%	-6%	87% (active)	inactive	inactive	inactive	inactive
Cc1cc(C)cc(OCC(O)CN(Cc2cc(Cl)cc(Cl)c2)C(=O)Nc2ccc(Cl)cc2)c1 (stereo unspecified)	43%	-9%	-2%	97% (active)	inactive	inactive	inactive	inactive
COc1ccc(-c2cncc(-c3ccc(OC)c(OC)c3)n2)cc1OC	90% (active)	6%	6%	95% (active)	inactive	inactive	inactive	inactive
CN1CCN(CCCN(Cc2ccc(-c3ccc(CNC4CCCC4)cc3)cc2)C(=O)CCC2CCCC2)CC1	96% (active)	92% (active)	2%	98% (active)	inactive	inactive	inactive	inactive
O=C(/C=C/c1ccc(Cl)c(Cl)c1)NCCCCCN1CCN(C(=O)Nc2ccc(C(F)(F)F)cc2)CC1	-1%	26%	-5%	99% (active)	inactive	inactive	inactive	inactive
CC(C)c1ccc2[nH]c(C(=O)NC3CCC(N4CCCc5ccc(C#N)cc5C4)CC3)cc2c1 (stereo unspecified)	27%	48%	-3%	91% (active)	inactive	inactive	inactive	inactive
COc1ccc2nc3cc(Cl)ccc3c(NCCCCCCNc3c4ccc(Cl)cc4nc4ccc(OC)cc34)c2c1	79% (active)	20%	-5%	96% (active)	inactive	inactive	inactive	inactive
COCCNc1nc(N2CCC(CNC(=O)c3ccc(-c4ccc(C(=O)N(C)C)cc4C)cc3)CC2)nc2cc(OC)c(OC)cc12	97% (active)	12%	3%	98% (active)	inactive	inactive	inactive	inactive
COc1cccc(CN2CCCC(OC(c3ccc(F)cc3)c3ccc(F)cc3)C2)c1O (stereo unspecified)	95% (active)	8%	5%	95% (active)	inactive	inactive	inactive	inactive
CC(CN1CCN(C)CC1)C(=O)Nc1ccc(-c2cccc(-c3nc4ccccc4[nH]3)c2)cc1 (stereo unspecified)	81% (active)	4%	3%	94% (active)	inactive	inactive	inactive	inactive
Fc1cccc(Cn2ncc3cc(Nc4ncnc5sc(C#Cc6ncc[nH]6)cc45)ccc32)c1	30%	31%	0%	101% (active)	inactive	inactive	inactive	inactive
COc1ccc(-c2cccc(NC(=O)c3ccc(Cl)cc3)c2)cc1CN1CCCC1	52% (active)	55% (active)	-7%	97% (active)	inactive	inactive	inactive	inactive
CN1CCN(c2cc3c(cc2Cl)CCN3C(=O)Nc2ccc(NC(=O)c3ccc(C(F)(F)F)cc3)cc2)CC1	99% (active)	98% (active)	-4%	100% (active)	inactive	inactive	inactive	inactive
CC(=O)N1CCC(C(=O)Nc2ccc(-c3cccc(-c4nc5ccc(C(F)(F)F)cc5[nH]4)c3)cc2)CC1	33%	82% (active)	-9%	88% (active)	inactive	inactive	inactive	inactive
CCc1cn(C)c2c(N3CCCC3=O)cc(C(=O)N[C@@H](Cc3ccccc3)[C@H](O)CNCc3cccc(OC)c3)cc12	97% (active)	7%	0%	96% (active)	inactive	inactive	inactive	inactive
